Experimental data from PubChem BioAssay (Tox21).
Records with an inconclusive call do not appear. Activity calls are given as the source filed them. Unless noted, calls come from the whole dose curve; as a rule, active = well fitted curve in the direction sought with a large enough effect in the repeat runs; inconclusive = weak or mixed curves; inactive = no such curve, though single readings can be large; an effect the other way counts as inactive or inconclusive. Positions of bridges follow the written chain, without caps; N, C: chain ends. Non-standard residues stand in square brackets, D forms with d. Residues, ends and D or L forms follow the SMILES beside them. hArg = N=C(N)NCCCC[C@H](N)C(=O)O; Mpa = O=C(O)CCS

How the values were obtained:
[1] = qHTS assay to identify small molecule antagonists of the thyroid receptor (TR) signaling pathway (AID 743065); note: series mostly up to about 70 µM; nearly all actives have a fitted effect of over 55% in size
Outline: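 GH3.TRE-Luc rat pituitary cells carrying two TR response elements driving luciferase were plated for 4 h, given compound plus 1 nM T3 (final), and incubated 23.5 h at 37 C. ONE-Glo luminescence measured reporter inhibition; CellTiter-Fluor fluorescence tracked cytotoxicity.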

[2] = tested on: thyroid hormone receptor (rat, GH3 cells); experiment: qHTS assay to identify small molecule agonists of the thyroid receptor (TR) signaling pathway (AID 743066; calls by dose curve)
[3] = target: Estrogen receptor (Homo sapiens) (UniProt P03372); experiment: qHTS assay to identify small molecule antagonists of the estrogen receptor alpha (ER-alpha) signaling pathway (AID 743069; active = well fitted curve in the direction sought with a large enough effect in the signal ratio in the repeat runs, not every such curve was filed as active; the % refers to the signal ratio)
Chain of Estrogen receptor (Homo sapiens) (P03372 whole entry, looked up): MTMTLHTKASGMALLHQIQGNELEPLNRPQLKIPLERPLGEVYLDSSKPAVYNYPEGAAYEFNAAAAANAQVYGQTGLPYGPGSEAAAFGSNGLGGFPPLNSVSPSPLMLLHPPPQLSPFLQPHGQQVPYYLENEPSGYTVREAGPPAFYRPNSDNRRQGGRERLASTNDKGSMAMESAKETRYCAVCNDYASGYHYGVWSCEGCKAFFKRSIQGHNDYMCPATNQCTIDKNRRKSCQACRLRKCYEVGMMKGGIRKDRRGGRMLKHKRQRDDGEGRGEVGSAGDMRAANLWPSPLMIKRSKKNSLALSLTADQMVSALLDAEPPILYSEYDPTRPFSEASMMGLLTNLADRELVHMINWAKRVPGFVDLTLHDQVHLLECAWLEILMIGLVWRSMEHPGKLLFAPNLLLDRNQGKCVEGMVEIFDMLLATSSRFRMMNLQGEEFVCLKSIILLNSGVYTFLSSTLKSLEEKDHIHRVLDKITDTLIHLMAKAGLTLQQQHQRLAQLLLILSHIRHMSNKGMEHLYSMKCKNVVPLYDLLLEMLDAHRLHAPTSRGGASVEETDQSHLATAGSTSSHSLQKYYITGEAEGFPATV
Outline: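 Estradiol-stimulated ER-alpha-UAS-bla HEK293 cells, 18 hr compound exposure at 37C. LiveBLAzer B/G substrate, 2 hr RT, fluorescence read.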

[4] = qHTS assay to identify small molecule antagonists of the estrogen receptor alpha (ER-alpha) signaling pathway - cell viability counter screen (AID 743074; calls by dose curve;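 note: HEK293 cells carrying ER-alpha-UAS-bla reporter stimulated with 17beta-estradiol; nearly all actives have a fitted effect of over 45% in size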)
[5] = target: Estrogen receptor (Homo sapiens) (UniProt P03372); experiment: qHTS assay to identify small molecule agonists of the estrogen receptor alpha (ER-alpha) signaling pathway (AID 743075; calls by dose curve;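 note: HEK293 GripTite cells with ER-alpha and UAS-driven beta-lactamase reporter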)
[6] = target: Estrogen receptor (Homo sapiens) (UniProt P03372); experiment: qHTS assay to identify small molecule agonists of the estrogen receptor alpha (ER-alpha) signaling pathway using the BG1 cell line (AID 743079); note: nearly all actives have a fitted effect of over 20% in size
[7] = qHTS assay to identify small molecule antagonists of the estrogen receptor alpha (ER-alpha) signaling pathway using the BG1 cell line (AID 743080; calls by dose curve;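 note: BG1 cells stimulated with 17beta-estradiol alongside compound; series mostly up to about 70 µM; nearly all actives have a fitted effect of over 25% in size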)
Outline: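 BG1-Luc-4E2 cells (endogenous full-length ER-alpha, 4xERE luciferase) hormone-starved 5 days in charcoal-stripped FBS, plated 4,000/well for 24 h, then compound plus 17beta-estradiol for 21.5 h at 37 C; ONE-Glo luminescence read.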

Aromatase (Homo sapiens) = Aromatase (Homo sapiens) (UniProt P11511); experiment: qHTS assay to identify aromatase inhibitors (AID 743083); note: series mostly up to about 70 µM; nearly all actives have a fitted effect of over 55% in size
Chain of Aromatase (Homo sapiens) (P11511 whole entry, looked up): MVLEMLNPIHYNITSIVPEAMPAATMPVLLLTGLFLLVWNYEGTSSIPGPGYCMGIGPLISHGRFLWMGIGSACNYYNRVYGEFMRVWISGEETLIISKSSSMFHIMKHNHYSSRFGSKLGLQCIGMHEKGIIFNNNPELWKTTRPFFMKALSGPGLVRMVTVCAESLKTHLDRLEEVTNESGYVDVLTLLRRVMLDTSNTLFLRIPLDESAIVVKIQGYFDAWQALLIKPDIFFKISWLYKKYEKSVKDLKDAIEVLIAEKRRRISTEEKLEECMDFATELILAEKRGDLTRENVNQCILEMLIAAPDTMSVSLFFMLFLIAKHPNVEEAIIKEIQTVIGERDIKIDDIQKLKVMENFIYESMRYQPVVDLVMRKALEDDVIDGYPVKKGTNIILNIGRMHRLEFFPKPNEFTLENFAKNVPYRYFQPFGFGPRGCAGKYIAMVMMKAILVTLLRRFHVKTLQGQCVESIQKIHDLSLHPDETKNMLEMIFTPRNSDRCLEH

[8] = qHTS assay to identify aromatase inhibitors - cell viability counter screen (AID 743084);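 note: cells stimulated with testosterone during compound exposure; nearly all actives have a fitted effect of over 55% in size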
[9] = qHTS assay to identify small molecule that activate the aryl hydrocarbon receptor (AhR) signaling pathway - cell viability counter screen (AID 743086);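 note: HepG2 liver cells carrying the AhR DRE luciferase reporter; series mostly up to about 70 µM; nearly all actives have a fitted effect of over 45% in size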
Outline: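 HepG2-AhR-luc (HG2L7.5c1) cells, 4000/well, were preincubated 5 h at 37C, exposed to compound in qHTS format for 24 hr at 37C, then given CellTiter-Fluor for 30 min; viability was read as fluorescence in the reporter wells.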

[10] = target: Peroxisome proliferator-activated receptor gamma (Homo sapiens) (UniProt P37231); experiment: qHTS assay to identify small molecule agonists of the peroxisome proliferator-activated receptor gamma (PPARg) signaling pathway (AID 743094; active = well fitted activation curve with a large enough effect in the signal ratio in the repeat runs, not every such curve was filed as active; the % refers to the signal ratio)
Chain of Peroxisome proliferator-activated receptor gamma (Homo sapiens) (P37231 whole entry, looked up): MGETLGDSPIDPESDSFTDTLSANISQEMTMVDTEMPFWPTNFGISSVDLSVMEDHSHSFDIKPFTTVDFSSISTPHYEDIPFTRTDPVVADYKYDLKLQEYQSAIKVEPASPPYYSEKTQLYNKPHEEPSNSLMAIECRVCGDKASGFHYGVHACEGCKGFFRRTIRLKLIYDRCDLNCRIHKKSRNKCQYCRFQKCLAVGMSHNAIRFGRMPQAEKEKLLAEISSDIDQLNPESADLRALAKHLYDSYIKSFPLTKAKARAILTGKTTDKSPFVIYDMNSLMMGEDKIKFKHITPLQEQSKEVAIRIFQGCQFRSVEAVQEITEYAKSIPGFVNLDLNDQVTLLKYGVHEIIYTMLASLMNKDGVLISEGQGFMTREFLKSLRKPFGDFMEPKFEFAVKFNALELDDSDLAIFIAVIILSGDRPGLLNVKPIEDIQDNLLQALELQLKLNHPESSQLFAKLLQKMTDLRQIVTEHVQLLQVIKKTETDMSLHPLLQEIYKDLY
Outline: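 Beta-lactamase FRET fluorescence was the read-out after a 1 h room-temperature substrate step, following 17 h compound treatment at 37C of HEK293H cells expressing a UAS-driven bla reporter responsive to PPARg.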

[11] = target: Peroxisome proliferator-activated receptor gamma (Homo sapiens) (UniProt P37231); experiment: qHTS assay to identify small molecule antagonists of the peroxisome proliferator-activated receptor gamma (PPARg) signaling pathway (AID 743191; calls by dose curve; note: series mostly up to about 63 µM; nearly all actives have a fitted effect of over 30% in size)
Outline: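 GeneBLAzer PPARg UAS-bla HEK293H cells carrying a UAS-driven beta-lactamase reporter were plated at 3000 cells/well, preincubated 5 h at 37C, then given compound for 17 h at 37C; LiveBLAzer B/G FRET substrate was read after 1 h at room temperature.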

[12] = qHTS assay to identify small molecule antagonists of the peroxisome proliferator-activated receptor gamma (PPARg) signaling pathway - cell viability counter screen (AID 743194); note: nearly all actives have a fitted effect of over 55% in size
Outline: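 PPARg-UAS-bla HEK293H cells were plated, rested 5 h at 37 C, then treated with compounds plus rosiglitazone (50 nM final) for 17 h at 37 C; viability was then read by CellTiter-Glo luminescence after 30 min at room temperature.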

[13] = qHTS assay for small molecule agonists of the antioxidant response element (ARE) signaling pathway (AID 743202; active = well fitted activation curve with a large enough effect in the signal ratio in the repeat runs, not every such curve was filed as active; the % refers to the signal ratio)
Outline: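 Compounds delivered in DMSO to ARE-bla HepG2 cells (2,000 cells/well, pre-incubated 5 h) and left 16 h at 37 C. LiveBLAzer B/G FRET substrate then added for 2 h at RT before fluorescence reading.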

[14] = qHTS assay for small molecule agonists of the antioxidant response element (ARE) signaling pathway - cell viability counter screen (AID 743203; calls by dose curve; note: nearly all actives have a fitted effect of over 55% in size)
Outline: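 HepG2 cells carrying ARE-driven beta-lactamase; 2,000 cells/well; 5 hrs plating; compound pinned from DMSO; 16 hrs 37C/5% CO2; CellTiter-Glo added; 30 min RT; luminescence.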

[15] = qHTS assay for small molecule activators of the heat shock response signaling pathway - cell viability counter screen (AID 743209); note: nearly all actives have a fitted effect of over 50% in size
Outline: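 Luminescence from CellTiter-Glo, added after the beta-lactamase FRET read, gave the viability signal. Cells were HSE-bla HeLa treated with DMSO-dissolved compounds for 5 h at 37 C following overnight plating.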

[16] = qHTS assay for small molecule activators of the heat shock response signaling pathway (AID 743210; active = well fitted activation curve with a large enough effect in the signal ratio in the repeat runs, with a control signal flat, not every such curve was filed as active; the % refers to the signal ratio;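 note: HeLa cells with beta-lactamase reporter driven by heat shock elements; series mostly up to about 63 µM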)
Outline: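 Reporter gene assay: HeLa cells stably bearing an HSE-bla construct, compound treatment 5 h at 37 C, LiveBLAzer substrate 2.5 h at RT, fluorescence intensity.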

[17] = qHTS assay to identify small molecule agonists of the peroxisome proliferator-activated receptor delta (PPARd) signaling pathway - cell viability counter screen (AID 743211); note: nearly all actives have a fitted effect of over 55% in size
Outline: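 Read-out: CellTiter-Glo luminescence, 30 min RT, measured in the same wells as the beta-lactamase reporter. Cells: GeneBLAzer PPAR delta UAS-bla HEK293H, 3000 cells/well, compound exposure 17 h at 37C.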

[18] = qHTS assay to identify small molecule antagonists of the estrogen receptor alpha (ER-alpha) signaling pathway using the BG1 cell line - cell viability counter screen (AID 743081);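 note: compound given together with 17beta-estradiol as the ER stimulus; series mostly up to about 70 µM; nearly all actives have a fitted effect of over 45% in size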
[19] = target: Aryl hydrocarbon receptor (Homo sapiens) (UniProt P35869); experiment: qHTS assay to identify small molecule that activate the aryl hydrocarbon receptor (AhR) signaling pathway (AID 743085);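 note: HG2L7.5c1 human HepG2 liver cells with stably integrated DRE-driven firefly reporter; series mostly up to about 70 µM; nearly all actives have a fitted effect of over 15% in size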
Chain of Aryl hydrocarbon receptor (Homo sapiens) (P35869 whole entry, looked up): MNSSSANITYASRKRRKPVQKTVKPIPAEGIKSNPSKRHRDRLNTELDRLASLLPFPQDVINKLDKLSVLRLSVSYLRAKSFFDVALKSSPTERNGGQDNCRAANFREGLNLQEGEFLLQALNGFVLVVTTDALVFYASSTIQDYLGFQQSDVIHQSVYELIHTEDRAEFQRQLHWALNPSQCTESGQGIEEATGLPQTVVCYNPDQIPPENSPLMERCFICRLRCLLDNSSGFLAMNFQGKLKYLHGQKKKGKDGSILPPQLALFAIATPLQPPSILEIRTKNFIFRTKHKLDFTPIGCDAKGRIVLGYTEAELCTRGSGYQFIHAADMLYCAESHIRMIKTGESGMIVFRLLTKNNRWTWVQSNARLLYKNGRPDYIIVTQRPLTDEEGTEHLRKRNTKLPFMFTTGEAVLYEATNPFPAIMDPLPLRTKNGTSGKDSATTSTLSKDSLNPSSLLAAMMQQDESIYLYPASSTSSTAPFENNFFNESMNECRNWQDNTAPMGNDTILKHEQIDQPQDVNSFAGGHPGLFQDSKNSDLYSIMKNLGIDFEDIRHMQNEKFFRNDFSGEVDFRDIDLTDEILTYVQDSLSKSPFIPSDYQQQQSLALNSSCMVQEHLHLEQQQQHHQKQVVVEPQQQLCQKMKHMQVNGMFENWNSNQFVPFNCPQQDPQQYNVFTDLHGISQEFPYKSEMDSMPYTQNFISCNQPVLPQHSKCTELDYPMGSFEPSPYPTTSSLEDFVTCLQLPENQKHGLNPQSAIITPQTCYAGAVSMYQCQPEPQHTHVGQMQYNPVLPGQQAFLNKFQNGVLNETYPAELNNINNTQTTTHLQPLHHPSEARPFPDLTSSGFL
Outline: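 Luminescence read-out: ONE-Glo reagent, 30 min at room temperature, in HG2L7.5c1 HepG2 reporter cells treated 24 h at 37C. Viability was measured beforehand by CellTiter-Fluor fluorescence after 30 min at 37C.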
% is set by controls: 0 for no effect and ±100 for the full control effect.

CCCC(=O)OC/C=C(\C)CCC=C(C)C
inactive: Potency [1] | outcome [2] | outcome [3] | outcome [4] | Potency [5] | Potency [6] | outcome [7] | outcome (Aromatase (Homo sapiens)) | Potency [8] | Potency [9] | Potency [10] | outcome [11] | outcome [12] | Potency [13] | outcome [14] | Potency [15] | outcome [16] | outcome [17]

CCCCCc1cccc(=O)o1
inactive: Potency [1] | outcome [2] | outcome [3] | outcome [4] | Potency [5] | Potency [6] | outcome [7] | Potency [18] | outcome (Aromatase (Homo sapiens)) | Potency [8] | Potency [9] | Potency [10] | outcome [12] | outcome [14] | Potency [15] | outcome [16] | outcome [17]

Cc1ccccc1C(N)=O
inactive: Potency [1] | outcome [2] | outcome [3] | outcome [4] | Potency [5] | Potency [6] | outcome [7] | Potency [18] | outcome (Aromatase (Homo sapiens)) | Potency [8] | Potency [10] | outcome [12] | Potency [13] | outcome [14] | Potency [15] | outcome [16] | outcome [17]

CC(CO)(CO)CO
inactive: Potency [1] | outcome [2] | outcome [3] | outcome [4] | Potency [5] | outcome [7] | Potency [18] | outcome (Aromatase (Homo sapiens)) | Potency [8] | Potency [19] | Potency [9] | Potency [10] | Potency [13] | outcome [14] | Potency [15] | outcome [17]

O=C1c2ccccc2C(=O)c2cc(Cl)ccc21
inactive: activity, negative = inhibition [1] 31.6% [at 8.44 µM] | activation [2] 1.1% [at 8.08 µM] | activity, negative = inhibition [3] -4.44% [at 6.71 µM] | activity, negative = cytotoxicity [4] -11.1% [at 6.72 µM] | activation [5] -3.38% [at 6.71 µM] | activity change, negative = inhibition [7] 1.09% [at 8.47 µM] | activity change, negative = cytotoxicity [18] 5.98% [at 8.47 µM] | activity, negative = inhibition (Aromatase (Homo sapiens)) 23.3% [at 8.47 µM] | activity change, negative = cytotoxicity [8] 7.6% [at 8.47 µM] | viability change, negative = cytotoxic [9] 10.5% [at 8.47 µM] | activation [10] 0.384% [at 7.08 µM] | activity change, negative = cytotoxicity [12] 2.72% [at 5.95 µM] | activation [13] -9.26% [at 8.36 µM] | activity change, negative = cytotoxicity [15] 2.51% [at 5.95 µM] | activity change, negative = cytotoxicity [17] -0.0176% [at 5.95 µM]

CC(=O)CC(=O)OC(C)(C)C
inactive: Potency [1] | outcome [2] | outcome [3] | outcome [4] | Potency [5] | outcome [7] | Potency [18] | outcome (Aromatase (Homo sapiens)) | Potency [8] | Potency [19] | Potency [9] | Potency [10] | outcome [12] | outcome [14] | Potency [15] | outcome [17]

NC(=O)[C@@H]1CSSCCC(=O)N[C@@H](CCCCN=C(N)N)C(=O)NCC(=O)N[C@@H](CC(=O)O)C(=O)N[C@@H](Cc2c[nH]c3ccccc23)C(=O)N2CCC[C@H]2C(=O)N1 ([Mpa][hArg]GDWPC-NH2; disulfide 1-7)
inactive: Potency [1] | outcome [2] | outcome [3] | outcome [4] | outcome [7] | Potency [18] | outcome (Aromatase (Homo sapiens)) | Potency [8] | Potency [19] | Potency [9] | Potency [10] | outcome [11] | outcome [12] | Potency [13] | outcome [14] | Potency [15] | outcome [16] | outcome [17]

O=C(O)c1cc2ccccc2nc1C(=O)O
inactive: Potency [1] | outcome [2] | outcome [3] | outcome [4] | Potency [5] | outcome [7] | Potency [18] | outcome (Aromatase (Homo sapiens)) | Potency [8] | Potency [19] | Potency [9] | Potency [10] | outcome [11] | Potency [13] | outcome [14] | Potency [15] | outcome [16] | outcome [17]

Cc1cc(-c2ccccc2)nnc1NCCN1CCOCC1
inactive: Potency [1] | outcome [2] | outcome [3] | outcome [4] | Potency [5] | outcome [7] | Potency [18] | outcome (Aromatase (Homo sapiens)) | Potency [8] | Potency [9] | Potency [10] | outcome [11] | outcome [12] | Potency [13] | outcome [14] | Potency [15] | outcome [17]

Fc1ccccc1
inactive: Potency [1] | outcome [2] | outcome [3] | outcome [4] | Potency [5] | Potency [6] | outcome [7] | Potency [18] | outcome (Aromatase (Homo sapiens)) | Potency [8] | outcome [12] | outcome [14] | Potency [15] | outcome [16] | outcome [17]

CC(C)COC(=O)c1ccccc1
inactive: Potency [1] | outcome [2] | outcome [3] | outcome [4] | Potency [5] | outcome [7] | Potency [18] | Potency [8] | Potency [19] | Potency [9] | Potency [10] | outcome [12] | Potency [15] | outcome [17]

N[C@@H](CSCCCO)C(=O)O
inactive: Potency [1] | outcome [2] | outcome [3] | outcome [4] | Potency [5] | Potency [6] | outcome [7] | Potency [18] | outcome (Aromatase (Homo sapiens)) | Potency [8] | Potency [9] | Potency [10] | outcome [12] | Potency [13] | outcome [14] | Potency [15] | outcome [16] | outcome [17]

CCC[C@@H]1C[C@@H](C(=O)N[C@@H]([C@H]2O[C@H](SC)[C@H](O)[C@@H](O)[C@H]2O)[C@@H](C)O)N(C)C1
inactive: Potency [1] | outcome [2] | outcome [3] | outcome [4] | Potency [5] | Potency [6] | outcome [7] | Potency [18] | outcome (Aromatase (Homo sapiens)) | Potency [8] | Potency [9] | Potency [10] | Potency [13] | outcome [14] | Potency [15] | outcome [16] | outcome [17]

CC(C)CO
inactive: Potency [1] | outcome [2] | outcome [3] | outcome [4] | Potency [5] | Potency [6] | outcome [7] | Potency [18] | outcome (Aromatase (Homo sapiens)) | Potency [19] | Potency [9] | outcome [12] | Potency [13] | outcome [14] | Potency [15] | outcome [16] | outcome [17]

CN(C)CCCCl
inactive: Potency [1] | outcome [2] | outcome [3] | outcome [4] | Potency [5] | outcome [7] | Potency [18] | outcome (Aromatase (Homo sapiens)) | Potency [8] | Potency [9] | outcome [12] | Potency [13] | outcome [14] | Potency [15] | outcome [16] | outcome [17]

CCOC(=O)CC1(C)OCC(C)O1 (stereo not given)
inactive: Potency [1] | outcome [2] | outcome [3] | outcome [4] | Potency [5] | Potency [6] | outcome [7] | Potency [18] | outcome (Aromatase (Homo sapiens)) | Potency [8] | Potency [10] | outcome [12] | Potency [13] | outcome [14] | Potency [15] | outcome [16] | outcome [17]

O=C(CCCCC(=O)Nc1c(I)cc(I)c(C(=O)O)c1I)Nc1c(I)cc(I)c(C(=O)O)c1I
inactive: Potency [1] | outcome [2] | outcome [3] | outcome [4] | Potency [5] | Potency [6] | outcome [7] | outcome (Aromatase (Homo sapiens)) | Potency [8] | Potency [19] | Potency [9] | Potency [10] | outcome [11] | outcome [12] | Potency [13] | outcome [14] | Potency [15] | outcome [16] | outcome [17]
